# According to PubChem BioAssay (NCATS):
# Values joined by “and” are separate entries in the source; they are usually repeats but may differ in a detail not shown here. Equal entries are not always repeated. Results filed as inconclusive are left out. Active and inactive are the calls of the source. Calls come from the whole dose curve; as a rule, active = well fitted cell-killing curve with a large enough effect; inconclusive = small, poorly fitted or top-dose-only effect; inactive = flat fitted curve, though single readings scatter.
# Test: Cell Viability - Renal Proximal Tubule (AID 545);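 note: 0% = DMSO only and -100% = 100 µM tamoxifen; nearly all actives have a fitted effect of over 40% in size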
# Details: renal proximal tubule cells viability, primary cells of rat origin; at 91.7 µM (top of the series)
# Source text: NIH Chemical Genomics Center [NCGC]
# NIH Molecular Libraries Screening Centers Network [MLSCN]
# National Institutes of Environmental Health Sciences [NIEHS]
# National Toxicology Program [NTP]
# We have developed a 1536-well cell-based assay for quantitative high throughput screening (qHTS) against a number of cell lines to determine in vitro cytotoxicity of small molecules. This particular assay uses the renal proximal tubule cells which are derived from normal kidney cells freshly isolated from rat.
# NCGC Assay Protocol Summary:
# The CellTiter-Glo luminescent cell viability assay (Promega) is a homogeneous method to measure the number of viable cells in culture. The end point readout of this assay is based on quantitation of intracellular ATP, an indicator of metabolic activity, using the luciferase reaction. Luciferase catalyzes the oxidation of beetle Luciferin to oxyluciferin and light in the presence of ATP. The luminescent signal is proportional to amount of ATP present.
# Using the CellTiter-Glo luminescent cell viability assay, the amount of cellular ATP was measured in the renal proximal tubule cells with complete culture medium following compound treatment for 40 hours. The assay was performed in opaque white Kalypsys 1536-well plates. In the screen, tamoxifen and doxorubicin were used as positive controls. Library compounds were measured for their ability to cause acute toxicity in the cell line, as reflected by a decrease in intracellular ATP levels, in a concentration-dependent manner. […] AC50 values were determined from concentration-response data modeled with the standard Hill equation.
# qHTS protocol for CellTiter Glo renal proximal tubule cell assay
# [Step] [Parameter] [Value] [Description]
# 1. Reagent; 5 uL; 1000 renal proximal tubule cells/well
# 2. Time; 5 hr; 37 °C incubation
# 4. Controls; 23 nL; Tamoxifen 0.34 uM to 100 uM & Doxorubicin 0.02 nM to 100 uM
# 5. Time; 40 hr; 37 °C incubation
# 6. Reagent; 5 uL; CellTiter Glo reagent
# 7. Time; 20 min; Room Temperature
# 8. Detection; Luminescence; Viewlux plate reader
# Keywords: cell viability, cytotoxicity, renal proximal tubule cells, luminescence, NTPHTS, NTPHTS_NCGC, NIEHS, EPA, DSSTox, MLSMR, MLSCN, NIH Roadmap, qHTS, NCGC
row,Compound,"activity change, negative = cytotoxicity"
1,O=P(O)(O)O,-7.24% (inactive)
2,Cc1ncc[nH]1,-3.28% (inactive)
3,Oc1cccc(O)c1O,-27.7% (inactive)
4,C/C=C/C=C/C(=O)O,-2.27% (inactive)
5,CCCCO,-5.24% (inactive) and 3.29% (inactive)
6,COC(=O)c1ccccc1O,-0.7% (inactive)
7,CCOC(C)OCC,-8.55% (inactive)
8,O=c1n(CC2CO2)c(=O)n(CC2CO2)c(=O)n1CC1CO1 (stereo unspecified),-90% (active)
9,CCCCC,5.08% (inactive)
10,CC(C)(C)CC(C)(C)c1ccc(OCCO)cc1,-16.5% (inactive)
11,C[C@H]1O[C@@H](O[C@H]2[C@@H](O)C[C@H](O[C@H]3[C@@H](O)C[C@H](O[C@H]4CC[C@@]5(C)[C@H](CC[C@@H]6[C@@H]5C[C@@H](O)[C@]5(C)[C@@H](C7=CC(=O)OC7)CC[C@]65O)C4)O[C@@H]3C)O[C@@H]2C)C[C@H](O)[C@@H]1O,-10.1% (inactive)
12,Cc1ccc(S(=O)(=O)O)cc1C,-15.2% (inactive)
13,CC1=CC(=O)NS(=O)(=O)O1,-8.28% (inactive)
14,C[C@H](CCC(=O)O)[C@H]1CC[C@H]2[C@@H]3CC[C@@H]4C[C@H](O)CC[C@]4(C)[C@H]3C[C@H](O)[C@]12C,-13.4% (inactive)
15,OB(O)O,-6.9% (inactive)
16,OCc1ccccc1,-2.17% (inactive)
17,C=C1C(CCl)(CCl)C2(Cl)C(Cl)C(Cl)C1(Cl)C2(Cl)Cl (stereo unspecified),-88.3% (active)
18,OC[C@H]1O[C@@H]2O[C@H]3[C@H](O)[C@@H](O)[C@@H](O[C@H]4[C@H](O)[C@@H](O)[C@@H](O[C@H]5[C@H](O)[C@@H](O)[C@@H](O[C@H]6[C@H](O)[C@@H](O)[C@@H](O[C@H]7[C@H](O)[C@@H](O)[C@@H](O[C@H]1[C@H](O)[C@H]2O)O[C@@H]7CO)O[C@@H]6CO)O[C@@H]5CO)O[C@@H]4CO)O[C@@H]3CO,-2.88% (inactive)

row,Compound,"activity change, negative = cytotoxicity"
1,[O-][N+](=Nc1ccccc1)c1ccccc1,-0.723% (inactive)
2,NC(N)=O,-9.08% (inactive)
3,Nc1ncnc2c1ncn2[C@H]1CC[C@@H](CO)O1,2.7% (inactive)
4,NCCN,7.8% (inactive)
5,Nc1ccc(N=Nc2ccccc2)c(N)n1,-20% (inactive)
6,CC[C@H]1OC(=O)[C@H](C)[C@@H](O[C@H]2C[C@@](C)(OC)[C@@H](O)[C@H](C)O2)[C@H](C)[C@@H](O[C@@H]2O[C@H](C)C[C@H](N(C)C)[C@H]2O)[C@](C)(O)C[C@@H](C)CN(C)[C@H](C)[C@@H](O)[C@]1(C)O,-18.1% (inactive)
7,C[C@H](CCC(=O)O)[C@H]1CC[C@H]2[C@@H]3[C@H](O)C[C@@H]4C[C@H](O)CC[C@]4(C)[C@H]3C[C@H](O)[C@]12C,5.01% (inactive)
8,CC/C=C\C/C=C\C/C=C\CCCCCCCC(=O)O,-15.2% (inactive)
9,OCC(O)CO,-12.3% (inactive) and -5.8% (inactive)
10,c1ccc2ccccc2c1,1.8% (inactive)
11,ClC(Cl)Cl,-11.2% (inactive)
12,Nc1nccs1,6.3% (inactive)
13,CO/N=C(/C(=O)N[C@@H]1C(=O)N2C(C(=O)O)=C(COC(N)=O)CS[C@H]12)c1ccco1,4.36% (inactive)
14,CC1=CCC2CC1C2(C)C (stereo unspecified),2.31% (inactive)
15,CC(C)O,5.6% (inactive)
16,Oc1ccc(/C=C/c2cc(O)cc(O)c2)cc1,-14.2% (inactive)
17,CO,5.17% (inactive)
18,OCl,2.44% (inactive)
